From PubChem
TDP1 cell noCPT: qHTS for Inhibitors of human tyrosyl-DNA phosphodiesterase 1 (TDP1): qHTS in cells in absence of CPT; DT40 Tdp1-/- hTDP1 cells, no CPT, ATP luminescence, 48 h; Potency, µM (series often up to 46.2 µM), without a hit: at the top dose activity change, negative = growth inhibition, hits mostly inhibitors; actives 15% (n = 420,000); AID 686978, 2013; further: on the % scale 0 is the no-effect control and ±100 the full control effect; nearly all actives have a fitted effect of over 55% in size
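Chicken DT40 Tdp1-/- cells complemented with human TDP1, screened without camptothecin (DMSO vehicle only), 400 cells/well. Compounds pin-transferred, cells incubated at 37 °C for at least 48 hr. Growth read as ATP-dependent luminescence (CellTiter-Glo, 30 min at RT).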
HT1080 IDH1KD tx: qHTS for induction of synthetic lethality in tumor cells producing 2HG: qHTS for the HT-1080-IDH1KD cell line; HT-1080 IDH1 knockdown viability, ATP luminescence, 48 h; AID 686971, 2013; actives 2% (n = 360,000); Potency, µM (top dose mostly 46.1 µM), for the others: at the highest dose activity, negative = toxicity, most hits filed as cytotoxic;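 further: 0% = DMSO wells and -100% = cell-free medium wells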
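HT-1080-IDH1KD cells (IDH1 knocked down), 750/well in RPMI with 5% FBS, treated with compound 48 h at 37 degrees C. Viability by CellTiter-Glo luminescence, normalised to DMSO and no-cell wells; concentration-response curves classed.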
TGFb SMAD3 inh: qHTS for Inhibitors of TGF-b; HepG2 CAGA-GFP TGF-b/SMAD3 reporter, GFP fluorescence, 18 h; TGF-beta stimulated, 500 pg/mL final; Potency, µM (highest dose often 46.1 µM), without a hit: at the highest dose activity, negative = inhibition, actives largely listed as inhibitors; actives 1.2% (n = 410,000); AID 588855, 2011; further: on the % scale 0 is the no-effect control and ±100 the full control effect; nearly all actives have a fitted effect of over 65% in size
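Read-out: total well GFP (ex488/em500-530) summed from mean per-cell fluorescence. Cells: HEPG2 CAGA-GFP, 1% FBS DMEM, 18 h at 37 degrees C with 500 pg/mL final TGF-beta. Unstimulated wells served as the full-inhibition control; stimulated DMSO wells = 0%.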
TDP1 cell CPT: qHTS for Inhibitors of human tyrosyl-DNA phosphodiesterase 1 (TDP1): qHTS in cells in presence of CPT. actives 12% (n = 420,000). AID 686979, 2013. Potency, µM (top dose mostly 46.2 µM), for the others: top-dose activity change, negative = growth inhibition, most hits filed as inhibitors. chicken DT40 Tdp1-/-;hTDP1 cells + 20 nM CPT, ATP luminescence, 48 h; further: on the % scale 0 is the no-effect control and ±100 the full control effect; nearly all actives have a fitted effect of over 55% in size
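Cell growth measured by CellTiter-Glo luminescence after a minimum 48 h, 37 C compound exposure with 20 nM CPT in Tdp1-knockout DT40 cells stably expressing hTDP1, seeded 400/well; qHTS titration format.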
HT1080NT lethal: qHTS for induction of synthetic lethality in tumor cells producing 2HG: qHTS for the HT-1080-NT fibrosarcoma cell line | Potency, µM (series often up to 46.1 µM), for inactives: at the top dose activity, negative = less viability, hits mostly cytotoxic | actives 1.6% (n = 360,000) | AID 686970, 2013 | HT-1080-NT fibrosarcoma viability, CellTiter-Glo ATP luminescence, 48 h;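 further: NT is the 2HG producing partner of a matched IDH1 knockdown line; 0% = DMSO-treated cells and -100% = media-only wells without cells; nearly all actives have a fitted effect of over 55% in size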
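Fibrosarcoma NT cells, 750 per well in 5% FBS RPMI, were exposed to compound for 48 hours. Viability: CellTiter-Glo luminescence.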
HepG2 tox: qHTS for Inhibitors of TGF-b: Cytotox Counterscreen. HepG2 CAGA-GFP viability, ATP luminescence, 18 h. Potency, µM (series often up to 46.1 µM), for the others: top-dose activity change, negative = cytotoxicity, most hits filed as cytotoxic. actives 0.76% (n = 410,000). AID 588856, 2011
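HepG2 CAGA-GFP cells (1000/well, DMEM with 1% FBS) received compound, then TGF-beta at 500 pg/mL final, and were incubated 18 hours at 37 degrees C. Viability was read by CellTiter-Glo luminescence. Media-only wells were set as complete cell-killing and DMSO as no toxicity.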
Starred values were filed as active, the others as inactive; ? = inconclusive; . = no result given; ! = not active in a repeat; [ ] = another dose, or the depositor's remark. An excerpt weighted towards active compounds, which were near 17% of everything screened. The call rests on the fitted dose curve; in most records, active means well fitted curve in the direction sought with a large enough effect; inconclusive means small, poorly fitted or top-dose-only effect, or another doubt; inactive means no such curve, though single readings can be large; an effect the other way counts as inactive or inconclusive. Potency means the concentration at half of the fitted maximal effect.

SMILES	TDP1 cell noCPT	HT1080 IDH1KD tx	TGFb SMAD3 inh	TDP1 cell CPT	HT1080NT lethal	HepG2 tox
O=C(O)c1cc(-c2ccccc2)c(N2CCOCC2)s1	2%	-2%	9%	-6%	1%	3%
CCCNc1nc2c(c(=O)n(C)c(=O)n2C)n1CCc1ccccc1	7.1µM*	-11%	-8%	5µM*	?	-22%
Cn1c(=O)[nH]c(=O)c2c1nc(N1CCCCCC1)n2Cc1cccc2ccccc12	16µM*	12%	-9%	-21%	12%	4%
O=C1CCCN1CCCN=c1c([N+](=O)[O-])nn(-c2ccc(Cl)cc2)n1O	6.5µM*	-2%	?	3.3µM*	2%	4%
CCOC(=O)c1cnc(-n2nc(C)cc2C)nc1Nc1ccc(OC)cc1	12µM*	-2%	-9%	8.2µM*	0%	1%
O=C1CCC([N+](=O)[O-])C(c2ccc(C(F)(F)F)cc2)N1 (configuration not stated)	0%	6%	-1%	21%	10%	17%
COc1ccc(C(=O)NNC2=CC(=O)CC(C)(C)C2)cc1OC	-4%	14%	9%	-11%	20%	2%
Cc1cc(NC(=O)c2ccc3c(c2)OCCO3)ccc1NC(=O)c1cc2ccccc2o1	4.6µM*	?	?	5.8µM*	?	-14%
Cc1cccc(C)c1-n1nnnc1C(c1ccnc2ccccc12)N(C)Cc1ccc(Cl)c(Cl)c1 (configuration not stated)	?	19%	.	-4%	20%	.
O=C(O)c1cc(-c2ccc3c(c2)OCO3)nc2ccc(Cl)cc12	-2%	-22%	-2%	-3%	-17%	10%
CC(C)CCNC(=O)CCCn1c(=O)c2cccn2c2ccccc21	?	.	0%	?	.	-16%
O=[N+]([O-])c1ccc(Cn2cc(-c3cccc(C(F)(F)F)c3)nn2)cc1	16µM*!	1%	?	?	0%	-25%
COc1ccc(/C=N/NC(=O)c2cnccn2)cc1O	-4%	-2%	-1%	11%	-1%	-5%
Cc1cnc(C)c(Nc2nc(C(N)Cc3ccc(Cl)cc3)cs2)n1 (configuration not stated)	18µM*	23µM*	18µM*	8.2µM*	18µM*	-106%
COc1ccccc1CNc1nc(Nc2ccccc2OC)c2sccc2n1	4.6µM*	5%	-9%	5.8µM*	17%	-30%
O=C(C1CC(=O)N(C2CCCCC2)C1)N1CCN(c2cccc(C(F)(F)F)c2)CC1 (configuration not stated)	?	-3%	-23%	16µM*	-3%	-16%
CCn1c(SCC(=O)Nc2ccccc2OC)nc2ccccc2c1=O	?	-8%	-18%	?	1%	-48%
COc1cc(N)c(Cl)cc1C(=O)OCC(=O)NCC1CCCCC1	?	-15%	-10%	?	-1%	-12%
O=[N+]([O-])c1c(C(Cl)Cl)nn(-c2ccc(Cl)cc2)c1N1CCCCC1	16µM*	-7%	14%	?	-9%	-21%
CCOc1cc(CNc2ccc3c(c2)CCC3)ccc1O	23µM*	-3%	6%	?	-9%	-22%
CCC(CO)Oc1cc(NC(=O)c2ccc(OC)cc2)c2ncn(C(C)C)c2c1 (configuration not stated)	?	-3%	7%	18µM*	0%	0%
CC(=O)Nc1ccc(NC(=O)COC(=O)c2cc([N+](=O)[O-])ccc2N2CCOCC2)cc1	?	1%	-7%	-16%	-4%	30%
O=S(=O)(NCCc1ccncc1)c1ccc(S(=O)(=O)N2CCCCCC2)cc1	-21%	-11%	6%	-21%	-13%	-4%
CC(=O)Nc1ccc(S(=O)(=O)N2C(C)CCCC2C)cc1 (configuration not stated)	?	3%	14%	?	5%	18%
Clc1cccc(COn2c(-c3ccc(Cl)cc3Cl)nc3ncccc32)c1	21µM*	?	?	?	-23%	-6%
SMILES	TDP1 cell noCPT	HT1080 IDH1KD tx	TGFb SMAD3 inh	TDP1 cell CPT	HT1080NT lethal	HepG2 tox
CCN1CCN(c2ccc(S(=O)(=O)N3CCOCC3)cc2NC(=O)c2sccc2C)CC1	-3%	0%	5%	-7%	-8%	23%
C[n+]1c2n(c3ccccc31)N=C(c1ccc(Br)cc1)CS2	0.52µM*	13µM*	-19%	0.65µM*	?	-33%
COc1ccc(-c2nc3oc4cc(OC)ccc4c(=O)c3c(=O)n2Cc2ccco2)cc1	23µM*	-3%	-12%	?	0%	5%
COc1ccc(CCNC(=O)CCCn2c(=O)c3ccccc3n(Cc3cccc(Cl)c3)c2=O)cc1OC	?	.	11µM*	?	.	-37%
O=C(CNC(=O)c1cccc(Cl)c1)NCCCSc1ccccc1	23µM*	3%	32%	?	2%	-3%
Cc1c(C(=O)N/N=C/c2ccccc2)[nH]c2ccc(Cl)cc12	6.5µM*	15µM*	?	9.2µM*	18µM*	-31%
CCCn1c2ccc(C)cc2c2nnc(SCCN3CCOCC3)nc21	16µM*	?	21%	?	?	-11%
COc1ccc(CCNC(=O)CSc2cn(CCNC(=O)c3c(F)cccc3F)c3ccccc23)cc1OC	?	.	0%	?	.	-12%
